Experimental data reported in PubChem BioAssay (EPA / NIEHS).
Records with an inconclusive call do not appear. Activity calls are given as the source filed them. Rule for the calls: active = hit-call score of the fitted dose curve at least 0.9, where 1 is the maximum; inconclusive = response in the unintended direction; inactive = score below 0.9.

Assay: ATG_M_06_TRANS: Attagene TRANS-FACTORIAL HepG2 Assay for M06 Transcription Factor (Internal Marker) (AID 2282983);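 for AC50: potency for rise in reporter mRNA above DMSO baseline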
Conditions: HepG2 Attagene TRANS M06 internal marker reporter
Experimental: ATG_TRANS is a cell-based, multiplexed-readout assay that uses HepG2, a human liver cell line, with measurements taken at 24 hours after chemical dosing in a 24-well plate.ATG_M_06_TRANS is one of 30 assay component(s) measured or calculated from the ATG_TRANS assay. It is designed to make measurements of mRNA induction, a form of inducible reporter, as detected with fluorescence intensity signals by Reverse transcription polymerase chain reaction (RT-PCR) and Capillary electrophoresis technology.Data from the assay component ATG_M_06_TRANS was analyzed into 1 assay endpoint. This assay endpoint, ATG_M_06_TRANS, was analyzed in the positive analysis fitting direction relative to DMSO as the negative control and baseline of activity. Using a type of inducible reporter, measures of mRNA for gain-of-signal activity can be used to understand the background control at the transcription factor-level as they relate to the gene . Furthermore, this assay endpoint can be referred to as a secondary readout, because this assay has produced multiple assay endpoints where this one serves a background control function. To generalize the intended target to other relatable targets, this assay endpoint is annotated to the background measurement intended target family, where the subfamily is internal marker.
Human liver HepG2 cells are transiently transfected with multiple reporter transcription units (MRTUs) in 6-well plates using FuGene 6 reagent (Roche; 3 ml FuGene/1 mg DNA). The MRTU constructs are regulated by a cis-regulating element (promoter). […] A major difference between the CIS and TRANS system is that in CIS activities of endogenous TFs are measured, whereas the TRANS assay evaluates changes in activities of exogenous, chimeric NR-Gal4 proteins. […] At the end of 24 hour incubation, total RNA was isolated using TriZol reagent (Invitrogen). The isolated RNA is then reverse-transcribed using oligo(dT) primer and Mo-MLV reverse transcriptase (Invitrogen) with DNAse I (Ambion) treatment for 30 min. The one-tenth of the produced cDNA was amplified by PCR using Taq DNA polymerase (Invitrogen) and two reporter sequence-specific primers. The PCR products were fluorescently labeled by primer extension with 6-arboxyfluorescein (6-FAM) 5'-labeled reporter sequence-specific primer (2 min at 95 C, 20 s at 68 C and 10 min at 72 C) and these products were digested with 5U of HpaI (New England Biolabs) for 2h at 37 C. The fragments were purified using Qiaquick PCR columns (Qiagen), analyzed on an ABI 3130xL genetic analyzer (Applied Biosystems) with peak positions identified by using a set of X-rhodamine (ROX)-labeled MapMarker1000 molecular weight standards (BioVentures). The raw capillary electrophoresis data was processed using Attagraph software (Attagene).

outcome, inactive:
CNS(=O)(=O)c1cc(C(=O)N2CCC(CCN3C4CCC3CC(n3c(C)nc5ccccc53)C4)(c3cccc(F)c3)CC2)c(Cl)cc1F (stereo not given), CCCCC(CC)COC(=O)c1ccc(C(=O)OCC(CC)CCCC)cc1 (stereo not given), CCNc1ccccc1, On1ccccc1=S, O=C(O)c1cccc(N(Cc2cccnc2)c2ccc(OC(F)F)c(OC(F)F)c2)c1, Cn1cnc([N+](=O)[O-])c1Sc1ncnc2nc[nH]c12, Cn1c(=O)cc(Oc2ccc(F)cc2F)c2cnc(NCC(C)(C)O)nc21, C1N2CN3CN1CN(C2)C3, Cc1[nH]cnc1C[C@H]1CCc2c(C)c3ccccc3n2C1=O, C[C@](N)(Cc1ccc(O)c(O)c1)C(=O)O, CC(=O)OC[C@H]1O[C@@](COC(C)=O)(O[C@H]2O[C@H](COC(C)=O)[C@@H](OC(C)=O)[C@H](OC(C)=O)[C@H]2OC(C)=O)[C@@H](OC(C)=O)[C@@H]1OC(C)=O, CC(C)=CCC/C(C)=C\CO, CC[C@H]1OC(=O)[C@H](C)[C@@H](O[C@H]2C[C@@](C)(OC)[C@@H](O)[C@H](C)O2)[C@H](C)[C@@H](O[C@@H]2O[C@H](C)C[C@H](N(C)C)[C@H]2O)[C@](C)(O)C[C@@H](C)C(=O)[C@H](C)[C@@H](O)[C@]1(C)O, COc1cccc(-c2ccc(/C=C\CN3CCCCCC3)cc2Cl)c1, O=C1CCCCCN1, O=C(O)c1cccc(Oc2ccccc2)c1, Clc1nc(Cl)c(Cl)c(Cl)c1Cl, COCCOc1cc2cc(C(=O)NC3CCN(C(C)C)CC3)n(CC(=O)Nc3ccc(Cl)cn3)c2cn1, C=CC(=C)CCC=C(C)C, O=C1CCC(N2C(=O)c3ccccc3C2=O)C(=O)N1 (stereo not given), Cc1ccc(N)cc1O, Cc1ccc(C)c(O)c1, O=P(OC(CCl)CCl)(OC(CCl)CCl)OC(CCl)CCl, O=c1n(CC2CO2)c(=O)n(CC2CO2)c(=O)n1CC1CO1 (stereo not given), CC(C)=CCCC(C)=CC=O, C1=CCCC=CCCC=CCC1, NC(=O)NO, CCc1cc(SCc2sc(-c3ccc(C(F)(F)F)cc3)nc2CN2CCN(c3ccc(OC)cc3)CC2)ccc1OCC(=O)O, CN(C)c1ccc(N=NS(=O)(=O)O)cc1, CN(C)c1ccc(Cc2ccc(N(C)C)cc2)cc1, O=C(CCCCCCCCc1cccnc1)N1CCC(C=C(c2ccccc2)c2ccccc2)CC1, CNCc1ccc(NC(=O)c2c[nH]c3c2C(=O)CCC3)cc1, O=C(OC[C@H]1O[C@@H](OC(=O)c2cc(O)c(O)c(OC(=O)c3cc(O)c(O)c(O)c3)c2)[C@H](OC(=O)c2cc(O)c(O)c(OC(=O)c3cc(O)c(O)c(O)c3)c2)[C@@H](OC(=O)c2cc(O)c(O)c(OC(=O)c3cc(O)c(O)c(O)c3)c2)[C@@H]1OC(=O)c1cc(O)c(O)c(OC(=O)c2cc(O)c(O)c(O)c2)c1)c1cc(O)c(O)c(OC(=O)c2cc(O)c(O)c(O)c2)c1, Cc1ccc(O)cc1, COc1ccc2sc(C(=O)Nc3nnn[nH]3)c(OC(C)C)c2c1, CC1(C)C(=O)N(Br)C(=O)N1Br, Oc1ccc2c(c1)-c1ccccc1C2, CCOc1cccc(-n2cc(C(=O)N3CCN(c4cc(C(=O)O)c5ccccc5c4)CC3)nc2-c2ccc(C)cc2)c1, COC(=O)c1ccccc1O

AC50, active:
CCOC(=O)c1ccc(C2CCC(NC[C@H](O)COc3ccc(O)c(NS(C)(=O)=O)c3)CC2)cc1 (stereo not given in full) 62.3 µM
